Measurements from the supplement of paper PMC13380429.

Test system: Vero E6 infected with SARS-CoV-2
Assay: inhibition of SARS-CoV-2 cytopathic effect; higher = more antiviral protection, active = above 15
Conditions: 48 h

Measured: inhibition of SARS-CoV-2 cytopathic effect

O=C(NNc1nc2cc(F)ccc2n2cccc12)c1cnccn1
inactive: 1 nM -2.31% | 8.33 nM 0.82% | 100 nM 0.63% | 833.33 nM 0.71% | 10000 nM -4.33%

c1ccc(-c2n[nH]c3c2oc2ccccc23)cc1
inactive: 1 nM -0.45% | 8.33 nM -5.74% | 100 nM 1% | 833.33 nM 2.4% | 10000 nM -0.82%

CCc1ccc(C2=CC(C)(C)Sc3ccc(C#Cc4ccc(C(=O)O)cc4)cc32)cc1
inactive: 1 nM 0.1% | 8.33 nM 2.14% | 100 nM 1.4% | 833.33 nM 1.53% | 10000 nM 3.68%

CN1C(=O)N[C@H](Cc2c[nH]c3c(Cl)cccc23)C1=O [necrostatin-2]
inactive: 1 nM -3.13% | 8.33 nM -7.04% | 100 nM -6.01% | 833.33 nM -0.96% | 10000 nM -5.96%

CCS(=O)(=O)N1CC(CC#N)(n2cc(-c3ncnc4[nH]ccc34)cn2)C1 [baricitinib]
inactive: 1 nM 3.34% | 8.33 nM -0.51% | 100 nM -1.28% | 833.33 nM 0.06% | 10000 nM -2.55%

N[C@]1(C(=O)O)CC[C@@H](C(=O)O)C1
inactive: 1 nM 1.21% | 8.33 nM 2.87% | 100 nM 0.81% | 833.33 nM 1.58% | 10000 nM 1.7%

CCN(CC)CCCCC1CCN(CC(=O)N2c3ccccc3C(=O)Nc3cccnc32)CC1
inactive: 1 nM -0.6% | 8.33 nM 0.18% | 100 nM -0.52% | 833.33 nM -1.51% | 10000 nM -4.44%

CCCCCCCCCCCCCC(=O)[O-].CCCCCCCCCCCCCC(=O)[O-].N[C@@H]1CCCC[C@H]1N.[Pt+2] [miriplatin]
inactive: 1 nM -0.38% | 8.33 nM -0.15% | 100 nM 0.5% | 833.33 nM -1% | 10000 nM -1.94%

Nc1ccc2cc3ccc(N)cc3nc2c1 [proflavine-hemisulfate]
inactive: 1 nM -1.46% | 8.33 nM -2.57% | 100 nM -0.42% | 833.33 nM 1.94% | 10000 nM -8.75%

CN(C)CC/C=C1/c2ccccc2Sc2ccc(Cl)cc21 [chlorprothixene]
inactive: 1 nM 5.54% | 8.33 nM 3.98% | 100 nM -4.95% | 833.33 nM -3.59% | 10000 nM -1.82%

COc1ncc(-c2ccc3nccc(-c4ccnnc4)c3c2)cc1NS(=O)(=O)c1ccc(F)cc1F
inactive: 1 nM -1.37% | 8.33 nM -0.94% | 100 nM -8.41% | 833.33 nM -8.47% | 10000 nM 3.03%

CC(C)NC[C@@H](C(=O)N1CCN(c2ncnc3c2[C@H](C)C[C@H]3O)CC1)c1ccc(Cl)cc1
inactive: 1 nM -0.34% | 8.33 nM -0.39% | 100 nM -0.29% | 833.33 nM 2.69% | 10000 nM 1.98%

CC(C)NC[C@@H](O)COc1ccc(CC(N)=O)cc1 (racemic) [atenolol-(+/-)]
inactive: 1 nM -2.25% | 8.33 nM 0.225% | 100 nM 0.74% | 833.33 nM 0.24% | 10000 nM -0.8%

O=C(NOCCO)c1ccc2cncn2c1Nc1ccc(I)cc1F
inactive: 1 nM -1.68% | 8.33 nM -5.37% | 100 nM -12.8% | 833.33 nM -14.4% | 10000 nM -13.2%

CCC(C)(C)C(=O)O[C@H]1C[C@@H](C)C=C2C=C[C@H](C)[C@H](CC[C@@H]3C[C@@H](O)CC(=O)O3)[C@H]21 [simvastatin]
inactive: 1 nM -3.26% | 8.33 nM 0.13% | 100 nM -0.41% | 833.33 nM -0.83% | 10000 nM 5.01%

CC(=O)N(c1onc(C)c1C)S(=O)(=O)c1ccc(N)cc1 [sulfisoxazole-acetyl]
inactive: 1 nM -4.04% | 8.33 nM -3.48% | 100 nM -3.58% | 833.33 nM -0.91% | 10000 nM 0.37%

CN1C(=O)N(c2cc(Cl)cc(Cl)c2)C(=O)[C@@]1(C)Cc1ccc(Br)cc1
inactive: 1 nM -0.07% | 8.33 nM -0.29% | 100 nM -0.15% | 833.33 nM -1.61% | 10000 nM -5.8%

C[C@]12CC[C@@H](O)C[C@H]1CC[C@@H]1[C@@H]2CC[C@]2(C)C(=O)CC[C@@H]12 [3-alpha-hydroxy-5-beta-androstan-17-one]
inactive: 1 nM -1.07% | 8.33 nM 1.38% | 100 nM 2.2% | 833.33 nM 3% | 10000 nM 2.64%
